Data published in PubChem BioAssay (NCI).
About 79,000 compounds went through this panel and 15% of them were active in at least one assay; those are over-represented in the sample as a whole. Unmarked numbers belong to inactive results. Calls of active or inactive are those of the source. Rule as the data show it: active = growth inhibition above about 70%; inactive = the rest. Where a SMILES comes first, the peptide text is derived from it. [ ]: non-standard residue; d: D form. The star is where a group is joined. ξ: configuration not given here. ξF = NC(Cc1ccccc1)C(=O)O; Cbz = O=C(OCc1ccccc1)*; Aib = CC(C)(N)C(=O)O; NHNH2 = NN*

Experiments:
[1] = NCI Yeast Anticancer Drug Screen. Data for the rad50 strain (AID 155);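 also: 0% = growth of vehicle-only cultures of the same strain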; settings: S. cerevisiae rad50 strain growth inhibition; at 50.0 µM; active compounds read high
Outline: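 Relative growth inhibition (compound vs vehicle) was measured in yeast with a defined repair-gene alteration.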

[2] = NCI Yeast Anticancer Drug Screen. Data for the mec2-1 strain (AID 157); settings: S. cerevisiae mec2-1 strain, at 50.0 µM, active compounds read high
Outline: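 Test agents were screened against the mec2-1 yeast strain, with defined DNA repair or cell cycle alteration. Growth was scored as inhibition against vehicle-only controls.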

[3] = NCI Yeast Anticancer Drug Screen. Data for the sgs1 mgt1 strain (AID 161);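 also: 0% = growth of cultures given vehicle only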; settings: S. cerevisiae sgs1 mgt1 strain, at 50.0 µM, active compounds read high
Outline: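 Read-out: growth inhibition vs vehicle controls. Cells: mutant yeast strain deficient in DNA damage repair.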

[4] = NCI Yeast Anticancer Drug Screen. Data for the cln2 rad14 strain (AID 165);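 also: 0% = growth equal to vehicle treated cultures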; settings: S. cerevisiae cln2 rad14 strain, at 50.0 µM, active compounds read high
Outline: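 Growth of compound-exposed yeast (cln2 rad14 genotype) measured and expressed as inhibition relative to vehicle.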

[5] = NCI Yeast Anticancer Drug Screen. Data for the bub3 strain (AID 167); settings: S. cerevisiae bub3 mutant strain, at 50.0 µM, active compounds read high
Outline: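 Screening used yeast with an engineered genetic alteration affecting cell cycle control. Compound-exposed cultures were compared with vehicle cultures, and reduced growth was taken as inhibition.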

[6] = NCI Yeast Anticancer Drug Screen. Data for the mlh1 rad18 strain (AID 175); settings: S. cerevisiae mlh1 rad18 strain growth inhibition; at 50.0 µM; active compounds read high
Outline: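 In this whole-cell yeast screen, a strain with altered DNA damage repair is challenged with compound, and its growth is measured against matched vehicle-treated controls.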

Row | SMILES | growth inhibition [1] | growth inhibition [2] | growth inhibition [3] | growth inhibition [4] | growth inhibition [5] | growth inhibition [6]
1 | NCC1CCC(C(=O)O)CC1 (stereo unspecified) | -14.4% | -9.35% | -10% | -20.9% | -24.9% | -21.6%
2 | c1ccc(Nc2ccc3ccccc3n2)cc1 | 40.6% | 4.75% | 40.5% | 14% | -1.8% | 16.4%
3 | O=C(O)C(=Cc1ccc([N+](=O)[O-])cc1)C(=O)O | 11.1% | -21.8% | 5.95% | -7.35% | -0.7% | -11.6%
4 | CCN(CC)c1ccc(/C=N/NC(=O)NN)cc1 | 4.35% | -20.9% | -15.4% | -13.1% | -7.95% | -5.3%
5 | O=CNc1ccc(S(=O)(=O)c2ccc(NC=O)cc2)cc1 | 4.05% | -35.7% | 4.75% | 26.6% | 9.9% | -18.1%
6 | Oc1ccc(O)c(CCCCCc2cc(O)ccc2O)c1 | 76.3% (active) | 37.4% | 66.5% | 34.4% | 70.2% (active) | 97.7% (active)
7 | CNC(=O)OCc1c(-c2ccccc2)c(-c2ccccc2)n(C)c1COC(=O)NC | 37.6% | 22.5% | 51.7% | 15.8% | 33.2% | 87.8% (active)
8 | CNC(=O)C(C)NC(=O)C(Cc1ccccc1)NC(=O)OC(C)(C)C (stereo unspecified) | -10.2% | -57.7% | -16.2% | -28.8% | -19.2% | 1.05%
9 | CCCCCCCCSc1nc(Nc2cc(C(C)(C)C)c(O)c(C(C)(C)C)c2)nc(SCCCCCCCC)n1 | 41.6% | 1.95% | 13.1% | 34.1% | -0.9% | 28.4%
10 | Cc1ccc(F)cc1S(N)(=O)=O | -19.4% | -9.65% | -16.6% | -14.4% | 12.3% | -7.8%
11 | O=C(O)COc1c2occc2cc2ccc(=O)oc12 | 7.9% | -12.4% | 22.7% | 1.55% | -3.1% | 6%
12 | COc1c(NC(=O)Nc2ccc(F)c([N+](=O)[O-])c2)cccc1[N+](=O)[O-] | 7.85% | 22.1% | 10% | 2.8% | 20.1% | 27.8%
13 | O=C(C[n+]1ccccc1)N/N=C(\Cc1nc2ccc([N+](=O)[O-])cc2[nH]c1=O)C(=O)Nc1cc(Cl)c(Cl)cc1Cl | 24.2% | 10.1% | 2.5% | -27.8% | 16.9% | 9.35%
14 | CCN(CC)CCCNc1cc(OC)c(Cl)c2cccnc12 | 22.2% | 9.1% | 38% | 35.9% | -19.8% | 28.7%
15 | CCOC(=O)CC[C@H](NC(=O)c1nc[nH]c1[N+](=O)[O-])C(=O)OCC | -17.8% | -36% | -44.4% | 8.9% | -7.35% | -34.4%
16 | [O-][n+]1ccncc1Cl | -1.15% | -0.65% | -2.75% | 0.55% | 18.6% | 7.05%
17 | CCOC(=O)c1[nH]c2nc(N)ncc2c(=O)c1C | -0.15% | -0.95% | -0.15% | 43.6% | 12.8% | 11.7%
18 | CC(C)(NC(=O)OCc1ccccc1)C(=O)NC(Cc1ccccc1)C(=O)NN (stereo unspecified) (Cbz-[Aib]-[ξF]-NHNH2) | 0.55% | 7.35% | 7% | 20.9% | 15.4% | -20.1%

Row | SMILES | growth inhibition [1] | growth inhibition [2] | growth inhibition [3] | growth inhibition [4] | growth inhibition [5] | growth inhibition [6]
19 | NC(CS)=NCc1ccccc1 | 0.65% | -1.35% | -12.9% | -86.6% | 8.85% | -6%
20 | Cc1nc(Cl)c(Cl)c(Cl)n1 | 5% | -7.9% | -0.6% | 5.55% | -4% | -5.2%
21 | CCOC(=O)/C(C#N)=C1/Sc2c(ncn(/N=C/c3ccc(OC)cc3)c2=O)N1c1ccccc1 | 26.7% | -2.85% | 6.45% | -45.3% | -12.8% | 4.4%
22 | Cc1nc(N)c(N2CCN(CN)CC2)c(=O)[nH]1 | -35.2% | 7.1% | -5.85% | 21.6% | 25.9% | -38%
23 | Cc1nn(-c2ccccc2)c2oc3ccccc3c(=O)c12 | -25.6% | -7.4% | -35.5% | -29.5% | -20.9% | -31.1%
24 | O=CC1CCCc2ccccc21 (stereo unspecified) | 17.1% | -20.5% | -0.7% | -5.7% | 3.9% | 5.6%
25 | Cc1[nH]nc(N)c1C(N)=O | 5.2% | 2.5% | 26.6% | 1.2% | 0.85% | 5.85%
26 | Cc1ccc(C(=O)c2c(C)cccc2C(=O)O)c(C)c1 | -0.95% | -2.1% | 8.45% | 12.6% | -3.85% | 29.4%
27 | COc1nc(N)c(NC(C)=O)c(=O)n1C | 3.9% | -19.2% | -21.4% | -4.3% | -22.6% | 9%
28 | Cc1ccc(C)c(NC(=O)NC(C)C)c1 | -0.6% | 0.5% | 5.45% | -25.6% | -5.3% | -0.35%
29 | COc1cc2c(cc1OC)C(=O)C1(C2)[C@H](c2ccccc2)C2C(=O)c3cc(OC)c(OC)cc3C2[C@H]1c1ccccc1 (stereo partly specified) | -2.5% | 3.25% | 29.9% | 17.6% | 46% | 23.1%
30 | COc1ccc(-c2nc(N)nc(-c3cc(C)ccc3O)c2Cl)cc1 | 12.7% | -0.45% | 5.3% | 17.4% | 6.5% | 12.6%
31 | O=c1[nH]cnc2ccccc12 | 39% | -1.55% | 0.2% | -7.3% | 16.6% | 14.7%
32 | CCC(=O)/C=C/c1cc(OC)c(OC)c(OC)c1 | 7.15% | -24.9% | -4.4% | -36.9% | -9.1% | 2.4%
33 | COc1c(OC)c(C(C)C)c2c(c1C(=O)O)C(=O)OC2=O | -5.6% | 10.9% | 11.2% | -14.9% | -7.5% | -7.75%
34 | CS(=O)(=O)C(C#N)c1nc2ccccc2nc1Cl (stereo unspecified) | -20.6% | -17.7% | -53.1% | -9.6% | -42% | -30.6%
35 | C=CCCCCCCCCCCCCCC | -0.85% | -2.3% | -4% | 10% | -7.5% | 26.9%
36 | O=C(OC1COC(OCc2ccccc2)C(OC(=O)c2ccccc2)C1OC(=O)c1ccccc1)c1ccccc1 (stereo unspecified) | 8% | -24.4% | 3.1% | -30.3% | 0.4% | 2.75%
